Results taken from publication PMC4336329 (PLoS ONE, 2015).
About 14,000 (4.5%) of roughly 310,000 compounds showed an effect of 50% or more. The effect is printed as a negative number. The sample holds strong results, similar compounds and a random draw of the others, so the mix is not that of the screen.

Target: human ether-à-go-go-related gene (hERG) potassium channel (human, UniProt Q12809)
Test: primary screen, population patch clamp on CHO cells stably expressing hERG; higher = less effect of the substance
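Also: peak tail current of the secondary pulse compared with the same well before compound.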

human ether-à-go-go-related gene (hERG) potassium channel, sequence (Q12809 whole entry, looked up): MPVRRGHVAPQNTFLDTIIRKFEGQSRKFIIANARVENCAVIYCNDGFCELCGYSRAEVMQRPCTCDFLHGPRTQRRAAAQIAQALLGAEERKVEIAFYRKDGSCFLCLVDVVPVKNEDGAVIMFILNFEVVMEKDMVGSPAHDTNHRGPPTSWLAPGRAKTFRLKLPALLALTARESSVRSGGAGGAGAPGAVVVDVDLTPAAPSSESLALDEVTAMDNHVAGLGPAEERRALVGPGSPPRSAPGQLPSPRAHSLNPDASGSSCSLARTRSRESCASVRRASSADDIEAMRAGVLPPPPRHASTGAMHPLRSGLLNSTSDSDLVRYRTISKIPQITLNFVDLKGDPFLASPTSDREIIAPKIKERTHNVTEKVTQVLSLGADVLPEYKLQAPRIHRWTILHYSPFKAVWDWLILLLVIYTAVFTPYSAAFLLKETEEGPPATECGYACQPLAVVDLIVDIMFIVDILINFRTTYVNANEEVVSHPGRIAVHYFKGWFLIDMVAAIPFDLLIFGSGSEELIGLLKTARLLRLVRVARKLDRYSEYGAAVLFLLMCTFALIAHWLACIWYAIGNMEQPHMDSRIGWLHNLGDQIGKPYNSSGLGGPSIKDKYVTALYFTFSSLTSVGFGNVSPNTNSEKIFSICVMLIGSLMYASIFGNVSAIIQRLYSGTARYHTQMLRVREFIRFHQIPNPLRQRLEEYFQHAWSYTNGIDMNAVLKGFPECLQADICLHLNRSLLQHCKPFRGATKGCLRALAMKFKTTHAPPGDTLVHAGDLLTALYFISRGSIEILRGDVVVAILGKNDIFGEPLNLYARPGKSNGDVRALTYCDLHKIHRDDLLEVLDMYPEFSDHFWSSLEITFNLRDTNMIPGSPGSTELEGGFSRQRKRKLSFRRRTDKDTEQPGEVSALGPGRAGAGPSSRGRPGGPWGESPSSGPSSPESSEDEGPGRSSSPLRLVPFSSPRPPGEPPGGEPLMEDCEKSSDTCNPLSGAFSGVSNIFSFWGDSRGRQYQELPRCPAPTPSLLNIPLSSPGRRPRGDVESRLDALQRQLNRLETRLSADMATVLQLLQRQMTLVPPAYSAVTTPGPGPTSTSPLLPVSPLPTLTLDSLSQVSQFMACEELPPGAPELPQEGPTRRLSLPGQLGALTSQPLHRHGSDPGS

SMILES | hERG current change (%, negative = inhibition) at 10uM [%]
COCCn1nnnc1C(c1ccc(Cl)cc1)N1CCN(C(=O)c2ccco2)CC1.Cl (stereo not shown) | -22.4
O=C(O)C1CCN(C(=O)COc2ccc(Br)cc2)CC1 | 38
CN(CC1CCOCC1)C(=O)CC1C(=O)NCCN1Cc1ccc(Cl)c(F)c1 (stereo not shown) | 10.4
CCO.N#Cc1c(SC(C(=O)O)c2ccccc2)nc2c(c1-c1cccs1)CCCC2 (stereo not shown) | 25.2
Cc1cccc(NCc2nc3ccccc3n2Cc2ccccc2)c1 | -13.1
Cc1c(NC(=O)COc2ccccc2Cl)c(=O)n(-c2ccccc2)n1C | -4.59
CNC(=O)c1ccsc1NC(=O)C1CCN(S(=O)(=O)c2cccs2)CC1 | -55.1
CN(C)S(=O)(=O)Oc1ccsc1C(=O)Nc1ccc(Cl)cc1 | -33.7
Cc1ccc(NC(=O)C(C)N2CCOCC2)c(C(=O)c2ccccc2)c1 (stereo not shown) | -26.9
COc1ccc(C2c3c(ccc4ccccc34)Oc3ncn4nc(Cc5ccccc5)nc4c32)cc1OC (stereo not shown) | -7.49
Cc1cc(OCC(=O)NCc2cccnc2)c2c3c(c(=O)oc2c1)CCCC3 | -40.1
CCOC(=O)C1CCN(Cc2ccc(OCc3ccccc3)c(OC)c2)CC1.O=C(O)C(=O)O | -19.3
O=C(NCCOc1ccccc1F)c1cc([N+](=O)[O-])ccc1N1CCOCC1 | -45.1
CC(C)c1ccc(C(=O)N2CCN(c3cnn(C)c(=O)c3Cl)CC2)cc1 | -64.4
CCc1nnc(NC(=O)CSc2nnc(-c3cccnc3)n2C)s1 | 13.6
O=C(CN1C(=O)COc2ccccc21)NCCN1CCCC1 | 13.6
COc1ccc(C(=O)NC(=S)N2CCN(c3ccc([N+](=O)[O-])cc3)CC2)cc1 | -49.2
CCOC(=O)N1CCN(C(=O)c2c[nH]c3ccc(S(=O)(=O)N(C)c4ccccc4C)cc3c2=O)CC1 | -1.1
O=C(Nc1ccc(F)c(Cl)c1)c1ccccc1 | 0.672
COC(=O)c1c(NC(=O)CSc2nnc(Cn3nnc4ccccc43)n2C)sc(C)c1C | -62.7
Cc1ccc(-n2cc(CNCC3CC(=O)N(C4CC4)C3)c(-c3cccc(C)c3)n2)cc1 (stereo not shown) | -71.9
CSc1nnc(C)c(=O)n1COC(=O)COc1ccc2ccccc2c1 | -7.33
C=CCc1ccc(OCCCNC2CCCC2)c(OC)c1 | -48.1
CC(=O)N1CCN(S(=O)(=O)c2cccc(C(=O)N(Cc3ccccc3)c3cccc(C)c3)c2)CC1 | -27.4
Cc1ccc(Nc2cc(C)nc3nc(C)nn23)c(C)c1 | 9.08
CCOC(=O)c1ccc(NC2c3ccccc3C(=O)N2c2cccnc2)cc1 (stereo not shown) | -57
O=C(NC1(c2ccccc2)CC1)C1CCC(=O)N(Cc2ccc(Cl)cc2)C1 (stereo not shown) | -24.1
CC(NC(=O)c1cnccn1)c1ccc(S(N)(=O)=O)cc1 (stereo not shown) | -2.33

SMILES | hERG current change (%, negative = inhibition) at 10uM [%]
Cc1cc(N2CCN(c3nnnn3-c3ccccc3)CC2)n2ncnc2n1 | -60.2
CCN(CC)CCNCc1cc(Br)ccc1OCC(=O)NCc1ccccc1.Cl | -83.2
Cc1ccccc1-c1cc(C(=O)N/N=C/c2cccnc2)c2ccccc2n1 | -3.87
O=c1cc(-c2ccccc2)c2ccc(O)c(CN3CCCCC3)c2o1 | -8.89
O=[N+]([O-])c1cc([N+](=O)[O-])c2nonc2c1Nc1ccccc1O | 10.3
COc1ccc(-c2cc(C(F)(F)F)nc(N3CCCCCC3)n2)cc1 | 2.13
NC(=O)c1ccc(NC(=O)COC(=O)CNC(=O)c2sc3ccccc3c2Cl)cc1 | -12.8
COc1ccc(S(=O)(=O)NCC(c2cccnc2)N2CCN(Cc3ccccc3)CC2)cc1C (stereo not shown) | -79.6
CC(C)(C)C(=O)OCc1nc(-c2ccc(Cl)cc2)cs1 | 7.41
COc1ccc(NS(=O)(=O)c2cccc(C(=O)NNC(=O)c3ccc(O)c(Cl)c3)c2)cc1 | -0.207
CCC(=O)c1ccc(OCC(=O)Nc2ccccc2C(=O)NC2CC2)cc1 | -6.53
COc1ccccc1Oc1ccc2c(c1)C(=O)N(c1ccccc1)C2=O | -3.59
C/C(Cl)=C/Cn1c(SCCN2CCOCC2)nc2c1c(=O)[nH]c(=O)n2C | -64.6
O=C(CN1CCN(c2ccccc2F)CC1)c1ccc2c(c1)OCO2 | -10.3
CSCCCNC(=O)c1ccccc1OC1CCN(S(C)(=O)=O)CC1 | 1.38
NC(=O)Cn1c(=O)n(Cc2ccco2)c(=O)c2c3c(sc21)CCCCC3 | 5.2
c1csc(-c2nc(NCC3CCCO3)c3ccccc3n2)c1 (stereo not shown) | -20.5
Cc1ccccc1OCCOCCN1CCCCCC1.O=C(O)C(=O)O | -29.3
Brc1ccc2ncnc(NCc3ccccc3)c2c1 | -10.3
O=c1[nH]c(CN2CCCC2)nc2sc3c(c12)CCC3 | 20.5
Cc1c(C(=O)NC2CCOC2)oc2c(F)cccc12 (stereo not shown) | 30.1
O=C(c1ccc2nc(N3CCOCC3)sc2c1)N1CCCC1 | -10.8
CC(Oc1ccc2c3c(c(=O)oc2c1)CCC3)C(=O)NC1CCN(Cc2ccccc2)CC1 (stereo not shown) | -47.9
CC(C)CN(CC(C)C)C(=O)CN1C(=O)NC2(CCc3ccccc3C2)C1=O (stereo not shown) | -8.61
CCN(CC)S(=O)(=O)c1cccc(-c2nnc(SCC(=O)c3ccc(Cl)s3)n2C)c1 | -52.7
COc1ccc(C(=O)C2CN(C)CC2c2ccc(Cl)cc2)cc1 (stereo not shown) | -73.1
Cc1c(CC(=O)N2CCN(C(=O)C3COc4ccccc4O3)CC2)c(=O)oc2c(O)c(O)ccc12 (stereo not shown) | -0.208
